These results are taken from PubChem BioAssay (Tox21).

Records with an inconclusive call do not appear. A call without a number means that no potency is given here. Calls of active or inactive are those of the source. The call rests on the fitted dose curve.
Potency means the concentration at half of the fitted maximal effect.

The assay in a line: qHTS assay to identify small molecule agonists of the NFkB signaling pathway - cell viability counter screen (AID 1159515). Further: nearly all actives have a fitted effect of over 55% in size. Particulars: NFkB-bla ME-180 viability, CellTiter-Glo luminescence, 5 h; series mostly up to 61 µM. Summed up:
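Parallel cytotoxicity counter screen in ME-180 cells carrying an NFkB-response-element beta-lactamase reporter, 2,000 cells/well. Compound exposure lasted 5 hr at 37 C, 5% CO2. Cell viability was quantified by CellTiter-Glo luminescence.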
Regarding `CCCSP(=O)(OCC)SCCC`, the Potency result is “inactive”.

For `CCCCCCCCCCCCCCCCCCn1cc[n+](C)c1`, the Potency is 48.7 µM (active).

With `C[C@@H]1CC[C@@]2(OC1)O[C@H]1[C@@H](O)[C@H]3[C@@H]4CC[C@H]5C[C@@H](O[C@@H]6O[C@H](CO)[C@H](O[C@@H]7O[C@H](CO)[C@@H](O)[C@H](O[C@@H]8OC[C@@H](O)[C@H](O)[C@H]8O)[C@H]7O[C@@H]7O[C@H](CO)[C@@H](O)[C@H](O[C@@H]8O[C@H](CO)[C@@H](O)[C@H](O)[C@H]8O)[C@H]7O)[C@H](O)[C@H]6O)[C@H](O)C[C@]5(C)[C@H]4CC[C@]3(C)[C@H]1[C@@H]2C`, the Potency is 9.25 µM (active).

For `CC(C)CC(C)Nc1ccc(Nc2ccccc2)cc1` (stereo not given), the Potency is 54 µM (active).

On to `CC1(c2ccc(Oc3ccccc3)cc2)OC(=O)N(Nc2ccccc2)C1=O` (stereo not given), for which the Potency result is “inactive”.

Consider `COc1cc(C=O)cc2c1[C@H](COC(N)=O)[C@]1(OC(C)=O)ON2C[C@H]2[C@@H]1N2C(C)=O`, for which the Potency result is “inactive”.

In the case of `C[C@H]1O[C@@H](O[C@H]2[C@@H](O)C[C@H](O[C@H]3[C@@H](O)C[C@H](O[C@H]4CC[C@@]5(C)[C@H](CC[C@@H]6[C@@H]5CC[C@]5(C)[C@@H](C7=CC(=O)OC7)CC[C@]65O)C4)O[C@@H]3C)O[C@@H]2C)C[C@H](O)[C@@H]1O`, the Potency is 0.124 µM (active).

On to `CN(C)c1ccc(N=Nc2ccccc2)cc1`, for which the Potency result is “inactive”.

In the case of `COc1ccc(OC)c(CC(C)N)c1` (stereo not given), the Potency entry was “inactive”.

As to `CCOP(=O)(NC(C)C)Oc1ccc(SC)c(C)c1` (stereo not given), the Potency entry is “inactive”.

For the molecule `CCCCCCCCCCCCCN1CC(C)OC(C)C1` (stereo not given), the Potency entry was “inactive”.

For the molecule `O=[N+]([O-])c1ccc2ccc3cccc4ccc1c2c34`, the Potency entry was “inactive”.

For the molecule `C=CC(=O)OCCCCOC(=O)C=C`, the Potency result is “inactive”.

`Clc1ccc(C(c2ccc(Cl)cc2)C(Cl)(Cl)Cl)cc1`: the Potency was 55.3 µM (active).

For the molecule `CCc1nn(C)c(C(=O)NCc2ccc(C(C)(C)C)cc2)c1Cl`, the Potency was 54.9 µM (active).

For the molecule `Nc1ccccc1C(=O)OC/C=C/c1ccccc1`, the Potency result was “inactive”.

Regarding `O=c1c(C2CC(c3ccc(-c4ccc(Br)cc4)cc3)Cc3ccccc32)c(O)sc2ccccc12` (stereo not given), the Potency entry was “inactive”.

In the case of `CC[C@H](C)[C@H]1O[C@]2(C=C[C@@H]1C)C[C@@H]1C[C@@H](C/C=C(\C)[C@@H](O[C@H]3C[C@H](OC)[C@@H](O[C@H]4C[C@H](OC)[C@@H](O)[C@H](C)O4)[C@H](C)O3)[C@@H](C)/C=C/C=C3\CO[C@@H]4[C@H](O)C(C)=C[C@@H](C(=O)O1)[C@]34O)O2`, the Potency is 28.9 µM (active).

Turning to `CN(C)C(=S)S`, the Potency is 15.5 µM (active).

Consider `Oc1ccc(C(=C(Cl)Cl)c2ccc(O)cc2)cc1`, for which the Potency entry is “inactive”.

For the molecule `COP(=O)(OC)SCn1c(=O)oc2cc(Cl)cnc21`, the Potency result was “inactive”.

Turning to `CC(C)C1CCC(Cc2ccc(Cl)cc2)C1(O)Cn1cncn1` (stereo not given), the Potency was 54.4 µM (active).

`CCCOCC(=Nc1ccc(Cl)cc1C(F)(F)F)n1ccnc1`: the Potency was 30.9 µM (active).

Regarding `O=C(CCl)Nc1ccccc1`, the Potency entry is “inactive”.

In the case of `N#CSCSC#N`, the Potency is 25.1 µM (active).

As for `COC12CC[C@@]3(C[C@@H]1C(C)(O)C(C)(C)C)[C@H]1Cc4ccc(O)c5c4[C@@]3(CCN1CC1CC1)[C@H]2O5` (stereo not given in full), the Potency was 54.6 µM (active).

As for `CCOP(=S)(OCC)OC(Cl)C(Cl)(Cl)Cl` (stereo not given), the Potency result is “inactive”.

`O=c1ssc(Cl)c1Cl`: the Potency was 27.5 µM (active).

Take `CCN(CC)c1c([N+](=O)[O-])cc(C(F)(F)F)c(N)c1[N+](=O)[O-]`: the Potency entry is “inactive”.

For the molecule `C[C@H]1CC[C@@H]2[C@@H](C)[C@H]3[C@H](C[C@H]4[C@@H]5CC=C6CC(O[C@@H]7O[C@H](CO)[C@H](O)[C@H](O[C@@H]8O[C@H](CO)[C@@H](O)[C@H](O)[C@H]8O)[C@H]7O[C@H]7O[C@@H](C)[C@H](O)[C@@H](O)[C@H]7O)CC[C@]6(C)[C@H]5CC[C@]34C)N2C1` (stereo not given in full), the Potency was 56.7 µM (active).

Turning to `C[C@@H]1O[C@@H](O[C@H]2C[C@@H](O)[C@]3(CO)[C@H]4[C@H](O)C[C@]5(C)[C@@H](C6=CC(=O)OC6)CC[C@]5(O)[C@@H]4CC[C@]3(O)C2)[C@H](O)[C@H](O)[C@H]1O`, the Potency is 0.0261 µM (active).

Regarding `CCOC(=O)OC1=C(c2cc(C)ccc2C)C(=O)NC12CCC(OC)CC2` (stereo not given), the Potency entry was “inactive”.

`CCN(CC)C(=S)[S-].CCN(CC)C(=S)[S-].[Zn+2]`: the Potency is 12.2 µM (active).

Turning to `Cc1ccc(OP(=O)(Oc2ccccc2)Oc2ccccc2)cc1`, the Potency entry is “inactive”.

As to `CCOCn1c(-c2ccc(Cl)cc2)c(C#N)c(Br)c1C(F)(F)F`, the Potency result was “inactive”.
